The values below come from the supplement of paper PMC12067093, “Discovery and optimisation of a covalent ligand for TRIM25 and its application to targeted protein ubiquitination” (Chemical Science, 2025).

Compound in the assay: Cc1cc(ccc1-c1ccccc1)C(=O)N1CCCN(CC1)C(=O)CCl [compound 10]
As to the kind of experiment: probe-labelled cysteine peptide fold change vs DMSO (competition) (log2 fold change); higher = less target engagement (more negative = stronger competition). Conditions: THP-1, incubation time: 4 h.

Targets with the largest changes are over-represented here; the source holds about 21,000 in all.
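Further: competitive profiling in live THP-1 cells: cysteine peptides tagged with an iodoacetamide desthiobiotin (IA-DTB) probe, intensity after compound treatment relative to DMSO-treated cells.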

UniProt Q92610, sequence (Q92610 whole entry, looked up): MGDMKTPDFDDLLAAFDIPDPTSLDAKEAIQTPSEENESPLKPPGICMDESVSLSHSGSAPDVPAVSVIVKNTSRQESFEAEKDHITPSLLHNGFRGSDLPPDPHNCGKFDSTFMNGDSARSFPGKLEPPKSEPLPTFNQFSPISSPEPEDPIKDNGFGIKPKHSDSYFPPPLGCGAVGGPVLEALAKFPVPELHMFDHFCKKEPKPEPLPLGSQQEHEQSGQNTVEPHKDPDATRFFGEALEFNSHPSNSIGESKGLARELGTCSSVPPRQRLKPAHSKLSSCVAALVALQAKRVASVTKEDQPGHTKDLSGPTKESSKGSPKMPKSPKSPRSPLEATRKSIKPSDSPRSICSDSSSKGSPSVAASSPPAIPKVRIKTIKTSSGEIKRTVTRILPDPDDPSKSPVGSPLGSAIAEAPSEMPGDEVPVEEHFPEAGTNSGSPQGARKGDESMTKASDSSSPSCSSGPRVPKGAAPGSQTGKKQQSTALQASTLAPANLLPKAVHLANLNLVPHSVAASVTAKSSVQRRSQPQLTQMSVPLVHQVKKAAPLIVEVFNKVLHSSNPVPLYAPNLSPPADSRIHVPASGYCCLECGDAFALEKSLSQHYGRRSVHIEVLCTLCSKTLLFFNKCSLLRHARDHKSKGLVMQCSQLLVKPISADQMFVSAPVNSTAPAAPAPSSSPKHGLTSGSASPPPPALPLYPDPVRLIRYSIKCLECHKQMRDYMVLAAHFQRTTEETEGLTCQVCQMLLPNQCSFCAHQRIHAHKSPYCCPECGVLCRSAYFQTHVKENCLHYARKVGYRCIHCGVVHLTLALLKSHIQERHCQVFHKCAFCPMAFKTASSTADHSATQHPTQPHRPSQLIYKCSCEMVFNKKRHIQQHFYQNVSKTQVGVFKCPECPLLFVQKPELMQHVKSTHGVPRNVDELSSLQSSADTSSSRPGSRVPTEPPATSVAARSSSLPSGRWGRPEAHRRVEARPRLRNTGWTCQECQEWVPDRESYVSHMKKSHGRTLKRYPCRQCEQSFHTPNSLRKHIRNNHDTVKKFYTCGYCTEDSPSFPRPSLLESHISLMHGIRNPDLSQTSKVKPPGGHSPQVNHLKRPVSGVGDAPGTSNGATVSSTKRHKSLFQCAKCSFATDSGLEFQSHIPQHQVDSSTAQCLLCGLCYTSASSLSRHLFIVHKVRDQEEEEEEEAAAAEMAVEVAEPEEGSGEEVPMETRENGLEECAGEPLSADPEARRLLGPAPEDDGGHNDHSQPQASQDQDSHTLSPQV
UniProt Q15649, sequence (Q15649 whole entry, looked up): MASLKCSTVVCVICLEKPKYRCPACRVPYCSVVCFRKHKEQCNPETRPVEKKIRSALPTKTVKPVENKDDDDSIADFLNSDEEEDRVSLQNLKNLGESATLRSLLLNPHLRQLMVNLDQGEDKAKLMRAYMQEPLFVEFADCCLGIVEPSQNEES
UniProt Q9Y4P8, sequence (Q9Y4P8 whole entry, looked up): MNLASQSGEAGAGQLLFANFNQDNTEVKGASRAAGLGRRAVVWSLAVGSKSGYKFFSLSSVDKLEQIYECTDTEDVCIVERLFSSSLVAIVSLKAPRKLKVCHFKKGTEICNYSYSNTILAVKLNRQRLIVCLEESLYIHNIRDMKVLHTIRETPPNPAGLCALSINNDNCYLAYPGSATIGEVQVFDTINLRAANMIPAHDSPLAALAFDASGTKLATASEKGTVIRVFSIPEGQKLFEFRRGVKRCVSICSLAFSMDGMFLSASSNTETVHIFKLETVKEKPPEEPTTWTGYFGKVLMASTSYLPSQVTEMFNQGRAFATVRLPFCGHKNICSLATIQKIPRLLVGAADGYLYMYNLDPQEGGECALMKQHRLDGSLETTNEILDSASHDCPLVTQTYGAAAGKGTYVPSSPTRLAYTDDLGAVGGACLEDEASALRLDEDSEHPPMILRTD
UniProt O43264, sequence (O43264 whole entry, looked up): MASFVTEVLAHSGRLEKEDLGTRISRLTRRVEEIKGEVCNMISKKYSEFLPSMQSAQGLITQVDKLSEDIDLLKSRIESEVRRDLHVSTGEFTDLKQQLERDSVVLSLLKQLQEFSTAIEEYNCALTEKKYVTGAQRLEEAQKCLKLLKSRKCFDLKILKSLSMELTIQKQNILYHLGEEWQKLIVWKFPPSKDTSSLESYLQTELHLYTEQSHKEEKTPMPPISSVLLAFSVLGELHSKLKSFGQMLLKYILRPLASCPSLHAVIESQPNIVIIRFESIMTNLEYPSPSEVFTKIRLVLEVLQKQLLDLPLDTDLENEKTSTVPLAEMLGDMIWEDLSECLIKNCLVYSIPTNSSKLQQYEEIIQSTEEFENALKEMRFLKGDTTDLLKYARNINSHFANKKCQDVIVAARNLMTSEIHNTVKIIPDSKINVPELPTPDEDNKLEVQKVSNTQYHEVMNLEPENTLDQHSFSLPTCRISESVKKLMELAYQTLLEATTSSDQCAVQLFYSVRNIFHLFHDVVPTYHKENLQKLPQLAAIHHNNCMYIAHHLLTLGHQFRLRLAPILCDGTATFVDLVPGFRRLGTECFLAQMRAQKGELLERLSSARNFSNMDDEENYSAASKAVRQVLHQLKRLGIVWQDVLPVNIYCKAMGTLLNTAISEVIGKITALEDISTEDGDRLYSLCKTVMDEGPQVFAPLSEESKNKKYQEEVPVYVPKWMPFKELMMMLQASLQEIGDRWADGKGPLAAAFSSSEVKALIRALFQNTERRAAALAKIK
UniProt Q9NNW5, sequence (Q9NNW5 whole entry, looked up): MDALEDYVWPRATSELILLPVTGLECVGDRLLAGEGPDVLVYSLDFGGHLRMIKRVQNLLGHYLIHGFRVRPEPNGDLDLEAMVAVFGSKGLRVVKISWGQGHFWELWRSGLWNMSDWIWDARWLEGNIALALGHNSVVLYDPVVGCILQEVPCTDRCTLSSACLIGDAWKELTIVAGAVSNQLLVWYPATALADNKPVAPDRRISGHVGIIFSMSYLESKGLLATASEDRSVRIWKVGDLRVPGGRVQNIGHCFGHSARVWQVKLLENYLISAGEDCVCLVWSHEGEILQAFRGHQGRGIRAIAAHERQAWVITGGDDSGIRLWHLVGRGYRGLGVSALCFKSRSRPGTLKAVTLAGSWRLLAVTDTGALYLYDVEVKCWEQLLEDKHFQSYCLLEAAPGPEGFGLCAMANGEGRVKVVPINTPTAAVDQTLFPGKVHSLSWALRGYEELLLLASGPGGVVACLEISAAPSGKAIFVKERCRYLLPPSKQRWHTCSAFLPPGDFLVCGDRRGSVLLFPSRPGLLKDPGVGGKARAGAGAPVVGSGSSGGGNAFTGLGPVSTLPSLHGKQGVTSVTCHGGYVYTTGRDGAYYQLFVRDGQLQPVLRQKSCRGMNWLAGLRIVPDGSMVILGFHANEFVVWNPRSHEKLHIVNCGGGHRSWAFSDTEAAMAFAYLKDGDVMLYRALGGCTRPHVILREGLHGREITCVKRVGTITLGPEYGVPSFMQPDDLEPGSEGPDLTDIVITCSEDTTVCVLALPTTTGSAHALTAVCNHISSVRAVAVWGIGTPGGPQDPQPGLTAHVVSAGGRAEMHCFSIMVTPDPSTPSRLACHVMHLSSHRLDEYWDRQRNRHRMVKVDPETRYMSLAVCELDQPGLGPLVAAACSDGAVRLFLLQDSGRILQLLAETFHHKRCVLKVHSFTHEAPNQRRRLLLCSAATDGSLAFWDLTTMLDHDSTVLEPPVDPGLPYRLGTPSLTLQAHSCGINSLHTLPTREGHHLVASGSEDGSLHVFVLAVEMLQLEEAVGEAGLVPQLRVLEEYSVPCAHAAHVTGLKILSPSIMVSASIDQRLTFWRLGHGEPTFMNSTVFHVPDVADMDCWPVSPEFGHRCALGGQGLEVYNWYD
UniProt Q5JSH3, sequence (Q5JSH3 whole entry, looked up): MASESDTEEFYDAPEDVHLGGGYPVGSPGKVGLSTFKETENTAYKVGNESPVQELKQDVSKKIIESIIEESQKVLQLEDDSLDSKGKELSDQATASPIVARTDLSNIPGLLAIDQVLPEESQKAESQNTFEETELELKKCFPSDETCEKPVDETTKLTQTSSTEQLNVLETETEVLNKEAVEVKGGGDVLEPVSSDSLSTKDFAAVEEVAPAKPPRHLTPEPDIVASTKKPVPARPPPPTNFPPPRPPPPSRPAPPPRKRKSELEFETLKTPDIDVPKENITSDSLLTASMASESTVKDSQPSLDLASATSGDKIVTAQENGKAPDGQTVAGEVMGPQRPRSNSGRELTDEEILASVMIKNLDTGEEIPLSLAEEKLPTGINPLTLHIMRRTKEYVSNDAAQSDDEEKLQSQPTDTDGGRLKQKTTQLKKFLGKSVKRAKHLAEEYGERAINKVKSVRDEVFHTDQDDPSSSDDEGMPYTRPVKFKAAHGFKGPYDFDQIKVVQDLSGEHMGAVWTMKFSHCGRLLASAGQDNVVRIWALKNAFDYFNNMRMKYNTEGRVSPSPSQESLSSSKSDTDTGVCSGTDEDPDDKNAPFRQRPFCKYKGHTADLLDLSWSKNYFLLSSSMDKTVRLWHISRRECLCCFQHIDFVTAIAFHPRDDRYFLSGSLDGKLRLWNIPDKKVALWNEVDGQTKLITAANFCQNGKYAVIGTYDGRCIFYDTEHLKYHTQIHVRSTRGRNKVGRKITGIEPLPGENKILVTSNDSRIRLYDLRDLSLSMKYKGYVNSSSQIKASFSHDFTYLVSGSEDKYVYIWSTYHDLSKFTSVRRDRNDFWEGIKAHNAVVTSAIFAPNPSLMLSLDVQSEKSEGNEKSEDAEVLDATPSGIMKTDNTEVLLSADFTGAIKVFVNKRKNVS
UniProt Q9NRH1, sequence (Q9NRH1 whole entry): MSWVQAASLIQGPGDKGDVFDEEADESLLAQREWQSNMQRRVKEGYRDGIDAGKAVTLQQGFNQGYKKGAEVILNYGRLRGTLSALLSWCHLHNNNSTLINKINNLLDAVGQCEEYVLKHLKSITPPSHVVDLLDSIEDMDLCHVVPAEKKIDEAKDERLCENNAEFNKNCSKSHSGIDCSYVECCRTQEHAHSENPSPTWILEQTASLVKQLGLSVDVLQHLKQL

For “ZMYM4_Q5VZL5_1499_SCVPNSPMWYSTFPIDPGTLDTMLTR (UniProt Q5VZL5)”, the “probe-labelled cysteine peptide fold change” value was -0.668 (10 µM) and -0.33 (50 µM).

With “ZFAND2A_Q8N6M9_84_GQIPDVVVGDHIDRDCDSHPGK (UniProt Q8N6M9)”, the “probe-labelled cysteine peptide fold change” value reads like this: (10 µM) 1.7; (50 µM) 3.88.

On to “ZNF592_Q92610_592_IHVPASGYCCLECGDAFALEK (UniProt Q92610)”, for which the “probe-labelled cysteine peptide fold change” value is -0.0351 (10 µM) and -0.192 (50 µM).

As to “ZW10_O43264_588_RLGTECFLAQMR (UniProt O43264)”, the “probe-labelled cysteine peptide fold change” value (10 µM) worked out at 0.00573 and the “probe-labelled cysteine peptide fold change” value (50 µM) is -0.0952.

Regarding “YAE1_Q9NRH1_143_SITPPSHVVDLLDSIEDMDLCHVVPAEK (UniProt Q9NRH1)”, the “probe-labelled cysteine peptide fold change” value is -0.335 (10 µM) and 0.0421 (50 µM).

Turning to “WDR6_Q9NNW5_830_LACHVMHLSSHR (UniProt Q9NNW5)”, the “probe-labelled cysteine peptide fold change” value reads like this: (10 µM) 0.144; (50 µM) 0.0864.

Take “ZNF451_Q9Y4E5_476_TWFCECNQR (UniProt Q9Y4E5)”: the “probe-labelled cysteine peptide fold change” value (10 µM) is 0.0139 and the “probe-labelled cysteine peptide fold change” value (50 µM) turned out to be 0.0709.

On to “ZNF687_Q8N1G0_91_NTVCPEQSEALAGGSAGDGAQAAGVTK (UniProt Q8N1G0)”, for which the “probe-labelled cysteine peptide fold change” value by setting is: (10 µM) -0.392; (50 µM) -0.0527.

Turning to “XPO4_Q9C0E2_492_IAAEHCIPLLTSLLEER (UniProt Q9C0E2)”, the “probe-labelled cysteine peptide fold change” value came out at 0.012 (10 µM) and 0.2 (50 µM).

On to “WIPI2_Q9Y4P8_430_LAYTDDLGAVGGACLEDEASALRLDEDSEHPPMILR (UniProt Q9Y4P8)”, for which the “probe-labelled cysteine peptide fold change” value is -0.352 (10 µM) and -0.0492 (50 µM).

“WDFY4_Q6ZS81_2226_TEDFVSCIENYR (UniProt Q6ZS81)”: the “probe-labelled cysteine peptide fold change” value is -0.17 (10 µM) and -0.159 (50 µM).

Regarding “WDR44_Q5JSH3_701_LITAANFCQNGK (UniProt Q5JSH3)”, the “probe-labelled cysteine peptide fold change” value reads like this: (10 µM) -0.0485; (50 µM) 0.165.

With “ZNHIT3_Q15649_30_VPYCSVVCFR (UniProt Q15649)”, the “probe-labelled cysteine peptide fold change” value is -0.0726 (10 µM) and -1.11 (50 µM).
